# According to the supplement of paper PMC12645437, “Orthogonal IMiD-Degron Pairs Induce Selective Protein Degradation in Cells” (ACS Chemical Biology, 2025):
# Whole data set: some 8,300 sequences, median “log2 fold change of degron read counts, EGFP-low vs EGFP+ sorted cells (limma voom), compound-induced degradation” near -1.1, cut for the highest 2% near 3.2. What follows is part of a selection rich in the highest values, with near analogues and random picks from the rest.
# T1: CRBN, Q96SW2
# T1 chain: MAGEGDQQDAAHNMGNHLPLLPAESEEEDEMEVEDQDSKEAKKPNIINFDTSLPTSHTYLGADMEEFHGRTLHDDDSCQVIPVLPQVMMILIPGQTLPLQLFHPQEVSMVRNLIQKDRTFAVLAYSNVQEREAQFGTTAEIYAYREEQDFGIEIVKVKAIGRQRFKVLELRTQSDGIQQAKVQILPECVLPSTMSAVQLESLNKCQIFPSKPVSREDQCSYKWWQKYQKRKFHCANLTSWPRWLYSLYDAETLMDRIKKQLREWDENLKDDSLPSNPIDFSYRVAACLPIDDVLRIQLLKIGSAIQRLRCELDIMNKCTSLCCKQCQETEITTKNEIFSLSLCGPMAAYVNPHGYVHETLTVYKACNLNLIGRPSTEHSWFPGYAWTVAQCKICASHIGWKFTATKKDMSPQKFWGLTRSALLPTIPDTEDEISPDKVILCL
# Target: T1, CRBN, Q96SW2
# Assay: log2 fold change of degron read counts, EGFP-low vs EGFP+ sorted cells (limma voom), compound-induced degradation; higher = more compound-induced degradation of the degron-EGFP fusion; degrons are variants of IKZF1/3 zinc finger 2; compound dose not given here
# Conditions: Jurkat, 18 h
# [1] = compound: compound 19 (5-tert-butyl-thalidomide)
# [2] = compound: compound 22 (5-morpholino-thalidomide)
# [3] = compound: compound 33 (diphenyl IMiD analogue)
# 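Also: pooled lentiviral library of zinc finger degron-EGFP fusions in mCherry-positive Jurkat cells, FACS-sorted after compound exposure, with degron abundance counted by next-generation sequencing.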
Sequence,log2 fold change of degron read counts [1],log2 fold change of degron read counts [2],log2 fold change of degron read counts [3],log2 fold change of degron read counts (compound: thalidomide)
"FSCPICGHHFTQKGNLLRHIKL [46F_47S_49P_50I_52G_53H_54H_55F_67L_, Q9UKT9]",-1.98,-2.66,-2,-1.93
"FDCPICGRVFTQKGNLLRHIKL [46F_47D_49P_50I_52G_53R_54V_55F_67L_, Q9UKT9]",-0.729,-0.635,1.53,1.97
"FLCNVCGAAFTQKGNLLRHIKL [46F_47L_49N_50V_52G_53A_54A_55F_67L_, Q9UKT9]",-1.6,-2.27,-0.522,-0.568
"FSCEICGAAFTQKGNLLRHIKL [46F_47S_49E_50I_52G_53A_54A_55F_67L_, Q9UKT9]",3.56,2.95,2.24,2.15
"FNCEICGAAFTQKGNLLRHIKL [46F_47N_49E_50I_52G_53A_54A_55F_67L_, Q9UKT9]",3.08,1.75,0.0717,0.718
"FKCEICGAAFTQKGNLLRHIKL [46F_47K_49E_50I_52G_53A_54A_55F_67L_, Q9UKT9]",2.15,-0.809,-1.83,0.606
"FCCEICGAAFTQKGNLLRHIKL [46F_47C_49E_50I_52G_53A_54A_55F_67L_, Q9UKT9]",3.72,3.1,2.29,2.46
"FTCEICGAAFTQKGNLLRHIKL [46F_47T_49E_50I_52G_53A_54A_55F_67L_, Q9UKT9]",3.16,3.21,2.33,3.02
"FACNVCGAMFTQKGNLLRHIKL [46F_47A_49N_50V_52G_53A_54M_55F_67L_, Q9UKT9]",0.511,-0.724,-0.968,-1.44
"FFCDQCGAAFTQKGNLLRHIKL [46F_47F_49D_50Q_52G_53A_54A_55F_67L_, Q9UKT9]",0.0639,-0.343,-0.617,-2.46
"LSCEICGFVCTQKGNLLRHIKL [46L_47S_49E_50I_52G_53F_54V_55C_67L_, Q9UKT9]",1.2,1.38,0.553,0.403
"LYCEICGFVCTQKGNLLRHIKL [46L_47Y_49E_50I_52G_53F_54V_55C_67L_, Q9UKT9]",3.3,3.29,2.43,0.954
"LQCEICGFVCTQKGNLLRHIKL [46L_47Q_49E_50I_52G_53F_54V_55C_67L_, Q9UKT9]",-0.0768,1.31,1.38,3.4
"LKCEICGFVCTQKGNLLRHIKL [46L_47K_49E_50I_52G_53F_54V_55C_67L_, Q9UKT9]",-1.72,-2.04,-2.48,-0.691
"LLCEICGFVCTQKGNLLRHIKL [46L_47L_49E_50I_52G_53F_54V_55C_67L_, Q9UKT9]",-0.934,-1.38,0.0357,1.04
"LWCEICGFVCTQKGNLLRHIKL [46L_47W_49E_50I_52G_53F_54V_55C_67L_, Q9UKT9]",2.88,3.17,2.26,0.659
"LACEICGFVCTQKGNLLRHIKL [46L_47A_49E_50I_52G_53F_54V_55C_67L_, Q9UKT9]",2.04,1.25,-0.215,-0.0645
"LCCEICGFVCTQKGNLLRHIKL [46L_47C_49E_50I_52G_53F_54V_55C_67L_, Q9UKT9]",0.511,0.955,1.53,1.13
"LFCEICGFVCTQKGNLLRHIKL [46L_47F_49E_50I_52G_53F_54V_55C_67L_, Q9UKT9]",3.27,3.45,1.38,1.31
"FCCDVCGACFTQKGNLLRHIKL [46F_47C_49D_50V_52G_53A_54C_55F_67L_, Q9UKT9]",0.633,0.299,1.47,-0.594
"FWCNQCGAKFTQKGNLLRHIKL [46F_47W_49N_50Q_52G_53A_54K_55F_67L_, Q9UKT9]",0.0883,0.432,-1.2,-1.53
"FTCNQCGRLFTQKGNLLRHIKL [46F_47T_49N_50Q_52G_53R_54L_55F_67L_, Q9UKT9]",-2.58,-2.81,-3.15,-2.31
"FYCPICGRVFTQKGNLLRHIKL [46F_47Y_49P_50I_52G_53R_54V_55F_67L_, Q9UKT9]",-0.29,-0.155,0.579,-1.3
"FWCNQCGRTFTQKGNLLRHIKL [46F_47W_49N_50Q_52G_53R_54T_55F_67L_, Q9UKT9]",-1.55,-1.36,-1.37,-1.45
"FVCDQCGAPFTQKGNLLRHIKL [46F_47V_49D_50Q_52G_53A_54P_55F_67L_, Q9UKT9]",-1.33,0.669,-0.689,-0.0169
"FICPICGRVFTQKGNLLRHIKL [46F_47I_49P_50I_52G_53R_54V_55F_67L_, Q9UKT9]",-1.47,-0.445,0.321,0.637
"FGCPICGAWFTQKGNLLRHIKL [46F_47G_49P_50I_52G_53A_54W_55F_67L_, Q9UKT9]",1.54,-0.463,1.47,-0.0772
"FCCEICGRVFTQKGNLLRHIKL [46F_47C_49E_50I_52G_53R_54V_55F_67L_, Q9UKT9]",-1.06,-1.44,-0.0327,-0.334
